About 7,500 (2.1%) of roughly 360,000 compounds were called active. Inconclusive results (about 20%) are left out. This excerpt belongs to a sample that is enriched for actives. Unmarked numbers belong to inactive results. The call rests on the fitted dose curve; in most records, active means well fitted inhibition curve with a large enough effect; inconclusive means small, poorly fitted or top-dose-only effect, or effect the other way; inactive means flat fitted curve, though single readings scatter.
Test: Nrf2 qHTS screen for inhibitors; further: nearly all actives have a fitted effect of over 60% in size
Conditions: A549 ARE-Fluc reporter, luciferase luminescence, 18-24 h; series mostly up to 46 µM; activity change, negative = inhibition: at the top concentration
From the text: NIH Molecular Libraries Probe Production Network [MLPCN]
NIH Chemical Genomics Center [NCGC]
Assay Provider: Shyam Biswal, Johns Hopkins University
Nrf2 is a transcription factor that maintains cellular redox homoestasis and protects cells from xenobiotics. Nrf2 binds to the antioxidant response element (ARE) to induce gene expression of a broad spectrum of genes that encode for antioxidants. […] Finding a small molecule that act as an inhibitor of Nrf2 function would represent a novel therapeutic target that could lead to improvement in survival of patients undergoing chemo- and/or radio- therapy.
This is the Nrf2 activity measured in the luminescent read.
1. Shibata, T., et al., Genetic Alteration of Keap1 Confers Constitutive Nrf2 Activation and Resistance to Chemotherapy in Gallbladder Cancer. Gastroenterology, 2008.
2. Sjoblom, T., et al., The consensus coding sequences of human breast and colorectal cancers. Science, 2006. 314(5797): p. 268-74.
NCGC Assay Protocol Summary:
A concentration-response assay was performed with A549 ARE_Fluc cells which are suspended in 5% FBS OPTI-MEM. Five uL were dispensed into 1536-well white TC-treated plate using the Kalypsys dispenser to achieve a density of 5000 cells/well in all columns except column 1. The plate is incubated at 37deg C at 5% CO2 for 2 hours before 23 nL of compounds are added with the Kalypsys pin tool equipped with a 1,536-pin array containing 10-nL slotted pins (FP1S10, 0.457-mm diameter, 50.8 mm long; V&P Scientific). The control compounds Budesonide and Staurosporine are both added at a concentration of 2mM and Budesonide is also added as a 1:10 titration, starting at 200uM, to achieve dose-response. After an 18-24 hour incubation at 37deg C at 5% CO2, 5ul of medium is added to column 1. Afterwards 1ul of 5x of CellTiter-Fluor (Promega) is added to every well. The plate is then incubated at 37deg C at 5% CO2 for 30 minutes before they are read on the ViewLux (Perkin Elmer) for a fluorescent read Ex=405(10)/Em=525(10) for a 3 second exposure, 2x binning, and high gain. Then 3 uL of 3x BugLite is dispensed into all wells and the plate is incubated at ambient room temperature for 15 minutes. Afterwards another ViewLux read is performed using the clear filter to get a luminescent read with the settings of 40 second exposure, 2x binning, and high gain. Cytotoxicity is assessed through the first fluorescent read and then biochemical activity against Nrf2 is measured in the luminescent read.
On the % scale 0 is the no-effect control and ±100 the full control effect; potency means the concentration at half of the fitted maximal effect.

Compound | activity change, negative = inhibition | Potency
Cc1ccc(-c2nn(CCC(=O)Nc3ccc(Cl)c(Cl)c3)c(=O)c3ccccc23)cc1 | -4.96% | –
CCCN(CC(=O)Nc1ccccc1C)C(=O)c1ccc(OCC(=O)N2CCOCC2)c(OCC)c1 | 1.1% | –
CN(C(=O)c1cccc(NC(=O)C2CCN(C(=O)OC(C)(C)C)CC2)c1)C1CCC1 | -22.6% | –
CC(=O)c1cccc(NC(=O)c2nc(-c3ccccc3)n(-c3cccc(C)c3)n2)c1 | – | 18.4 µM (active)
C=CCOC(=O)C1=C(C)NC(C)=C(C(=O)OCC=C)C1c1cccs1 | – | 20.6 µM (active)
CC1CCCCN1S(=O)(=O)c1ccc(S(=O)(=O)N(CC(=O)Nc2ccccc2)Cc2cccs2)cc1 (configuration not stated) | -9.35% | –
CCc1ccc(S(=O)(=O)c2nnn3c2nc(N2CCN(CC)CC2)c2sccc23)cc1 | 28.1% | –
Cn1c(CNC(=O)c2ccco2)nnc1SCC(=O)N1CCN(c2ccccc2)CC1 | -11.5% | –
Cc1cc(C(=O)N/N=C/c2cc([N+](=O)[O-])cc(C)c2O)n[nH]1 | -24.2% | –
O=C(Nc1ccc(Cl)cc1)Nc1ccc(C(=O)N2CCOCC2)cc1 | -6.09% | –
O=C(NCc1ccccc1)c1cccc(NC(=O)C2CCCCC2)c1 | -2.53% | –
Cn1c(=O)c(C(=O)O)nn(-c2ccccc2)c1=O | 7.58% [at 9.27 µM] | –
Cc1ccccc1NC(=O)c1cc(S(=O)(=O)Nc2cccc(C(=O)O)c2)ccc1Cl | 9.1% | –
CC1CCCCN1CC(=O)N1CCCc2c1c(=O)oc1ccc(OCc3ccccc3)cc21 (configuration not stated) | -15.1% | –
COc1ccc2[nH]c3c(c2c1)CCN1C(=O)C(CC(=O)NCCCN(C)C)C[C@H](C(=O)N2CCOCC2)[C@@]31CCC1CCCC1 (some centres not stated) | 13.5% | –
CN(C)C(=O)CCc1ccc2c3c([nH]c2c1)[C@]1(C)[C@@H](C(=O)N2CCCCC2)C[C@H](CC(=O)NCCC2=CCCCC2)C(=O)N1CC3 | -13.1% | –
CCCCNC(=O)Cn1c(SCc2cccc(Cl)c2)nc2ccncc21 | 13.2% | –
Oc1c(CN2CCCC2)cc(COCc2ccccc2)c2cccnc12 | – | 16.4 µM (active)
CC(C)NC(=O)Nc1cccc2c1O[C@H](CN(C)S(=O)(=O)c1cccs1)[C@@H](C)CN([C@H](C)CO)C2=O | 4.9% | –
CCOC(=O)C1=C(C)N(C[C@@H]2CC[C@@H](Cc3ccc(-c4ccccc4)cc3)O2)C(=O)NC1c1ccc([N+](=O)[O-])cc1 (some centres not stated) | -22.3% | –
CCOC(=O)c1ccc(CSc2nnc3cc(C)c4ccccc4n23)cc1 | 15% | –
Cc1cccc(N2CCN(c3ccc(NC(=O)/C=C\C(=O)O)cc3)CC2)c1 | -4.07% | –
O=C(CCCCCCCC(=O)N1CCCCC1)N1CCCCC1 | -7.85% | –
Cc1ccc(S(=O)(=O)c2nc(-c3cccs3)oc2N2CCCCC2)cc1 | -22% | –

Compound | activity change, negative = inhibition | Potency
NS(=O)(=O)c1ccc(CCNC(=O)CNC(=O)Cc2ccccc2)cc1 | 4.33% | –
Cc1nc(N2CCOCC2)c2c(C)c(C(=O)Nc3ccc(C(F)(F)F)cc3)sc2n1 | – | 9.2 µM (active)
CCOC(=O)C1=C(c2ccccc2)Nc2ncnn2C1c1ccc(Cl)cc1 (configuration not stated) | -3.16% | –
COc1ccc(CNC(=O)c2ccc(NC(=O)N3CC4CCCN4c4ccccc43)cc2)cc1 (configuration not stated) | -10.6% | –
O=C(NNS(=O)(=O)c1ccc(F)cc1)c1ccc([N+](=O)[O-])cc1Cl | 5.13% | –
CCOC(=O)c1cnc(-n2nc(C)cc2C)nc1Nc1cccc(C(C)=O)c1 | 3.3% | –
C=CCC[C@@H](Cc1ccc(F)cc1)C(=O)O[C@H](CNC(=O)[C@H](CC=C)CC(=O)N(CCO)Cc1ccccc1)c1ccccc1 | – | 18.4 µM (active)
CC(=O)NCCNC(=O)c1cc(-c2cccc3ccccc23)nc2ccccc12 | 7.96% | –
Cc1nn(Cc2ccc(F)cc2)c(C)c1NC(=O)c1noc2c1CCc1ccccc1-2 | – | 20.6 µM (active)
COc1ccccc1S(=O)(=O)NCc1ccc(C(=O)N(C)Cc2ccc(F)cc2)cc1 | – | 23.1 µM (active)
Cc1ccccc1-n1c(SCC(=O)NCc2cccs2)nnc1-c1ccncc1 | 18.3% | –
Cc1cc(C)n(-c2c(F)c(F)c(COC(=O)c3ccccc3)c(F)c2F)n1 | 5.92% | –
O=C(Cc1ccc(-n2c(=O)[nH]c3ccccc3c2=O)cc1)N1CCN(c2cccc(Cl)c2)CC1 | – | 16.4 µM (active)
COc1ccc2sc(-c3ccc(N(C)C)cc3)c(-c3ccc4cc[nH]c4c3)c2c1 | 11% | –
Cc1cccc(-n2c(SCC(N)=O)nc3c(oc4ccccc43)c2=O)c1 | 1.69% | –
CC(C)(C)OC(=O)NNc1c2ccccc2nc2ccccc12 | – | 23.1 µM (active)
COc1cccc2oc(CCc3ccccc3)cc(=O)c12 | 16.4% | –
CN(C)S(=O)(=O)c1ccc(NC(=O)N2CCOCC2)cc1 | 12.1% | –
CC(C)OCCCNc1ncnc2c1[nH]c1ccc(F)cc12 | – | 4.11 µM (active)
Cc1cccc(N=C2NN=C(c3c[nH]c4ccccc34)CS2)c1 | 9.67% | –
Cc1c(C)n(Cc2ccc(Cl)cc2)c2ccc(C(=O)N3CCN(c4ccccc4F)CC3)cc12 | -26.6% | –
O=C(c1cccs1)c1cn(CCOc2ccc(Cl)cc2)c2ccccc12 | -11% | –
Cc1cccc(N2CCN(C3=C(c4ccccc4)C(=O)c4ccccc43)CC2)c1C | -4.19% | –
